Inconclusive results are not listed. The source made the active and inactive calls. Unless noted, the call rests on the fitted dose curve; in most records, active means well fitted curve in the direction sought with a large enough effect in the repeat runs; inconclusive means weak or mixed curves; inactive means no such curve, though single readings can be large; an effect the other way counts as inactive or inconclusive.
Tests used:
[1] = qHTS assay to identify aromatase inhibitors - cell viability counter screen (AID 743084);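 further: cells stimulated with testosterone during compound exposure; nearly all actives have a fitted effect of over 55% in size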; further: potency means the concentration at half of the fitted maximal effect
[2] = molecular target: Aryl hydrocarbon receptor (Homo sapiens) (UniProt P35869); assay: qHTS assay to identify small molecule that activate the aryl hydrocarbon receptor (AhR) signaling pathway (AID 743085); further: nearly all actives have a fitted effect of over 15% in size; further: potency means the concentration at half of the fitted maximal effect;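 on activation: HG2L7.5c1 human HepG2 liver cells with stably integrated DRE-driven firefly reporter; series mostly up to about 70 µM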
How it was run: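 Measured in HG2L7.5c1 cells: CellTiter-Fluor signal (30 min incubation, 37C) for viability, then luciferase luminescence (30 min, room temperature). Compound contact time was 24 h at 37C, following a 5 h pre-incubation.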

[3] = qHTS assay to identify small molecule that activate the aryl hydrocarbon receptor (AhR) signaling pathway - cell viability counter screen (AID 743086); further: nearly all actives have a fitted effect of over 45% in size; further: potency means the concentration at half of the fitted maximal effect
How it was run: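 Cytotoxicity counter screen: CellTiter-Fluor signal (30 min, 37 C) in 4000 HepG2 cells/well carrying the DRE-luciferase reporter, following 24 h compound exposure at 37 C.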

[4] = qHTS assay to identify small molecule phospholipidosis (PLD) inducers (AID 1259344; active means well fitted curve in the direction sought with a large enough effect; an effect the other way counts as inactive or inconclusive)
How it was run: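 Phospholipid accumulation was scored by imaging: fixed, Hoechst-counterstained HepG2 cells stained with LipidTOX Red after 24 h compound exposure at 37 C. Read-outs were pit count and pit intensity per well or per cell, with amiodarone and DMSO controls.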

[5] = molecular target: Nuclear receptor subfamily 1 group I member 2 (Rattus norvegicus) (UniProt Q9R1A7); assay: Rat pregnane X receptor (rPXR) activation by small molecules, qHTS assay (AID 1346983); settings: rPXR luciferase reporter cells, One-Glo luminescence, 24 h; max activation: stronger effect = higher value; further: nearly all actives have a fitted effect of over 20% in size; further: potency means the concentration at half of the fitted maximal effect
How it was run: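 Luminescent readout (One-Glo luciferase, 30 min room temperature) followed 24 hr compound treatment at 37 C of rPXR cells plated 2,000 per well and preincubated 5hr; qHTS format with compounds delivered in DMSO.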

[6] = molecular target: Nuclear receptor subfamily 1 group I member 2 (Homo sapiens) (UniProt O75469); assay: CYP3A4 induction through human pregnane X receptor (PXR) by small molecules, qHTS assay (AID 1346984); further: nearly all actives have a fitted effect of over 40% in size; further: potency means the concentration at half of the fitted maximal effect
How it was run: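 After 24 h at 37C with compound, DPX-2 cells (HepG2, co-transfected PXR response element and CYP3A4 promoter-luciferase) got 3uM final P450-Glo Luciferin-IPA for 3 h; One-Glo luminescence followed.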

[7] = molecular target: Nuclear receptor subfamily 1 group I member 2 (Homo sapiens) (UniProt O75469); assay: Human pregnane X receptor (PXR) activation by small molecules, qHTS assay (AID 1346985); further: nearly all actives have a fitted effect of over 40% in size; further: potency means the concentration at half of the fitted maximal effect
How it was run: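 DPX-2 cells (HepG2 co-transfected with a PXR response element and a CYP3A4-promoter luciferase construct) were seeded at 2,000 per well, rested 5 hr at 37C, then exposed to DMSO-dissolved compounds for 24 hr. Activation was read as luciferase luminescence.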
On the % scale 0 is the no-effect control and ±100 the full control effect.

Chain of Nuclear receptor subfamily 1 group I member 2 (Rattus norvegicus) (Q9R1A7 whole entry, looked up): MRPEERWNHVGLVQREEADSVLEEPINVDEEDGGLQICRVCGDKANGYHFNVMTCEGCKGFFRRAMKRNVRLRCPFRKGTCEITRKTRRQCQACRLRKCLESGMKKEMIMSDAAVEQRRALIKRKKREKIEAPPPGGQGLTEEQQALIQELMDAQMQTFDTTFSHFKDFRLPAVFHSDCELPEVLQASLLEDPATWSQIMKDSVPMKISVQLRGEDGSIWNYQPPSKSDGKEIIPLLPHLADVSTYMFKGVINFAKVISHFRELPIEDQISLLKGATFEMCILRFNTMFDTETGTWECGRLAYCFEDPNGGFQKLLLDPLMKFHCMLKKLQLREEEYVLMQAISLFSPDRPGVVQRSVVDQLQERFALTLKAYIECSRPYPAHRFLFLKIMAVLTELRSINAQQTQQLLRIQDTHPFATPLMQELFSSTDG
Chain of Aryl hydrocarbon receptor (Homo sapiens) (P35869 whole entry, looked up): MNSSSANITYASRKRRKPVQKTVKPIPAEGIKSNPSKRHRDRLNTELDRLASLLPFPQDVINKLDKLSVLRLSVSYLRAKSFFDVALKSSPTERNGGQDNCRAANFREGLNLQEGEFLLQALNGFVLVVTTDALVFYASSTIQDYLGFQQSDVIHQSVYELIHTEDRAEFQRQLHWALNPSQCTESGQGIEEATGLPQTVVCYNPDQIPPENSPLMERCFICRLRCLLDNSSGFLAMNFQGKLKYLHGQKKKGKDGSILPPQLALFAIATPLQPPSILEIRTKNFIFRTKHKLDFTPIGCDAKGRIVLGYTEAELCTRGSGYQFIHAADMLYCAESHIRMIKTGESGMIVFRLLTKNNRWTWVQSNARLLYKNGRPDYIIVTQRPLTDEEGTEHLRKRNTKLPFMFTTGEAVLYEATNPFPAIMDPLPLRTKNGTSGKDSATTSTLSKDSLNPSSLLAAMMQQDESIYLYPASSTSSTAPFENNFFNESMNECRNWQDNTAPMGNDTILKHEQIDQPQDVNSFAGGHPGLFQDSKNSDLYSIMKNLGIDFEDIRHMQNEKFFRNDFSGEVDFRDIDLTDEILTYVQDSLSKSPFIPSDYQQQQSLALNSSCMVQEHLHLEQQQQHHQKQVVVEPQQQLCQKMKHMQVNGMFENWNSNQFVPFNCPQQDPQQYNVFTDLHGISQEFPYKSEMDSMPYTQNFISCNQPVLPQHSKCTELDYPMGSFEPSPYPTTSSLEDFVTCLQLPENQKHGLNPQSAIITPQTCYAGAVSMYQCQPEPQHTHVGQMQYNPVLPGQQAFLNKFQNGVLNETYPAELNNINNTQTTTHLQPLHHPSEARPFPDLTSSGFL

Clc1cc(Cl)c(OCC#CI)cc1Cl
active: Potency [1] 21.1 µM | Potency [3] 26.6 µM
inactive: Potency [2] | Potency [4] | max activation [5] -1.32% | Potency [6] | Potency [7]

CO[C@H]1C[C@H](O[C@@H]2/C(C)=C/C[C@@H]3C[C@@H](C[C@]4(CC[C@H](C)[C@@H](C5CCCCC5)O4)O3)OC(=O)[C@@H]3C=C(C)/C(=N/O)[C@H]4OC/C(=C\C=C\[C@@H]2C)[C@]43O)O[C@@H](C)[C@@H]1O
inactive: Potency [1] | Potency [2] | Potency [3] | Potency [4] | max activation [5] -0.144% | Potency [6] | Potency [7]

CCC(Cc1c(I)cc(I)c(O)c1I)C(=O)O (stereo not drawn)
inactive: Potency [1] | Potency [4] | max activation [5] -2.63% | Potency [6] | Potency [7]

C[C@@H]1CCC2[C@@H](C)[C@@H](O)O[C@@H]3O[C@@]4(C)CC[C@@H]1[C@@]23OO4 (stereo partly drawn)
inactive: Potency [4] | max activation [5] -10.7% | Potency [6] | Potency [7]

NC(=S)N=Nc1ccc(NN=C(N)N)cc1
active: Potency [1] 23.7 µM | Potency [2] 11.9 µM | Potency [3] 29.8 µM
inactive: Potency [4] | max activation [5] -0.862% | Potency [6] | Potency [7]

Cc1cccc(Nc2ncccc2C(=O)O)c1C
active: Potency [2] 29.8 µM
inactive: Potency [1] | Potency [3] | Potency [4] | max activation [5] -0.253% | Potency [6] | Potency [7]

C=CC[C@@H]1/C=C(\C)C[C@H](C)C[C@H](OC)[C@H]2O[C@@](O)(C(=O)C(=O)N3CCCC[C@H]3C(=O)O[C@H](/C(C)=C/[C@@H]3CC[C@@H](O)[C@H](OC)C3)[C@H](C)[C@@H](O)CC1=O)[C@H](C)C[C@@H]2OC
inactive: Potency [1] | Potency [2] | Potency [3] | Potency [4] | max activation [5] -13.2% | Potency [6] | Potency [7]

COc1ccc(C[C@H](N)C(=O)N[C@H]2[C@@H](O)[C@H](n3cnc4c(N(C)C)ncnc43)O[C@@H]2CO)cc1
active: Potency [1] 9.44 µM | Potency [3] 3.76 µM
inactive: Potency [2] | Potency [4] | max activation [5] -3.7% | Potency [6] | Potency [7]

C[C@]12CC[C@@H]3c4ccc(OS(=O)(=O)O)cc4CC[C@H]3[C@@H]1CCC2=O
inactive: PLD induction [4] 0.241% [at 7.66 µM]

O=C(O)C1CCCN1 (stereo not drawn)
inactive: Potency [1] | Potency [2] | Potency [3] | Potency [4] | max activation [5] -0.193% | Potency [6] | Potency [7]

C=CCSSSCC=C
inactive: Potency [1] | Potency [2] | Potency [3] | Potency [4] | max activation [5] 0.11% | Potency [6] | Potency [7]

Nc1nc(=O)n([C@@H]2CS[C@H](CO)O2)cc1F
inactive: Potency [4] | max activation [5] 2.33% | Potency [6] | Potency [7]

CC[C@@H](C(=O)O)[C@@H]1O[C@@H]([C@@H](C)[C@H](O)[C@H](C)C(=O)[C@H](CC)[C@H]2O[C@]3(C=C[C@@H](O)[C@]4(CC[C@@](C)([C@H]5CC[C@](O)(CC)[C@H](C)O5)O4)O3)[C@H](C)C[C@@H]2C)[C@@H](C)C[C@@H]1C
inactive: Potency [1] | Potency [2] | Potency [3] | Potency [4] | max activation [5] -17.2% | Potency [6] | Potency [7]

CC[C@]1(O)CC2CN(CCc3c([nH]c4ccccc34)[C@@](C(=O)OC)(c3cc4c(cc3OC)N(C)[C@H]3[C@@](O)(C(N)=O)[C@H](O)[C@]5(CC)C=CCN6CC[C@]43[C@@H]65)C2)C1 (stereo partly drawn)
inactive: Potency [4]

CC1=C[C@H](O)CC(C)(C)[C@H]1/C=C/C(C)=C/C=C/C(C)=C/C=C/C=C(C)/C=C/C=C(C)/C=C/C1=C(C)C[C@@H](O)CC1(C)C
inactive: Potency [1] | Potency [2] | Potency [3] | Potency [4] | max activation [5] 0.35% | Potency [6] | Potency [7]

CNC(C)[C@@H]1CC[C@@H](N)[C@@H](O[C@H]2[C@H](O)[C@@H](O[C@H]3OC[C@](C)(O)[C@H](NC)[C@H]3O)[C@H](N)C[C@@H]2N)O1 (stereo partly drawn)
inactive: Potency [4] | max activation [5] -0.0148% | Potency [6] | Potency [7]

CCCCC[C@H](O)/C=C/[C@H]1[C@H](O)CC(=O)[C@@H]1CCCCCCC(=O)O
inactive: Potency [1] | Potency [2] | Potency [3] | Potency [4] | max activation [5] -0.783% | Potency [6] | Potency [7]

Cc1ccccc1
inactive: Potency [4] | max activation [5] -3.48%

OCC(S)CS (stereo not drawn)
inactive: Potency [1] | Potency [2] | Potency [3] | Potency [4] | max activation [5] -4.08% | Potency [6] | Potency [7]

N#CC(c1ccc(Cl)cc1)c1c(Cl)cc(-n2ncc(=O)[nH]c2=O)cc1Cl (stereo not drawn)
inactive: Potency [1] | Potency [2] | Potency [3] | Potency [4] | max activation [5] 12.6% | Potency [6] | Potency [7]

CCC(=O)O[C@@H]1CC(=O)O[C@H](C)C/C=C/C=C/[C@H](O)[C@H](C)C[C@H](CC=O)[C@H](O[C@@H]2O[C@H](C)[C@@H](O[C@H]3C[C@@](C)(O)[C@@H](OC(=O)CC)[C@H](C)O3)[C@H](N(C)C)[C@H]2O)[C@H]1OC
inactive: Potency [1] | Potency [2] | Potency [3] | Potency [4] | max activation [5] -4.74% | Potency [6] | Potency [7]

CCCOc1cc(N)ccc1C(=O)OCCN(CC)CC
inactive: Potency [1] | Potency [2] | Potency [3] | Potency [4] | max activation [5] 2.87% | Potency [6] | Potency [7]

O=[N+]([O-])c1c(Cl)cccc1-c1c[nH]cc1Cl
active: Potency [6] 11.2 µM | Potency [7] 14.1 µM
inactive: Potency [4] | max activation [5] 9.62%

CCN1C(=O)NC(c2ccccc2)C1=O (stereo not drawn)
inactive: Potency [1] | Potency [2] | Potency [3] | Potency [4] | max activation [5] 7.71% | Potency [6] | Potency [7]

COc1ccc(C(=O)CCC(=O)O)c2ccccc12
inactive: Potency [1] | Potency [2] | Potency [3] | Potency [4] | max activation [5] -4.04% | Potency [6] | Potency [7]

CC[C@@]1(O)C(=O)OCc2c1cc1n(c2=O)Cc2cc3c([N+](=O)[O-])cccc3nc2-1
inactive: Potency [4] | Potency [6] | Potency [7]
active: Potency [5] 6.31 µM

Reference: PubChem BioAssay (Tox21)
